Sampled rows, rich in hits. Any-hit rate of the full collection: about 1.6%.
Dyrk1A ADPGlo – rat Dyrk1A kinase inhibitors, primary screen, biochemical, single point, plate reader | hit rate 0.43% among 310,000 | inhibition, % at 12.5 µM | ADP-Glo luminescence, NFATc1 peptide | Dual specificity tyrosine-phosphorylation-regulated kinase 1A (Rattus norvegicus), Q63470; in the data active = inhibition above about 50%
B2AR ag – beta2AR agonists driving receptor internalization, primary screen, cell-based, FAP fluorogen, flow cytometry. Beta-2 adrenergic receptor (Homo sapiens), P07550. Am2.2-beta2AR cells. response, % (test concentration not listed). hit rate 0.43% among 340,000;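 active = response above a set limit, near 3 SD of response in nonfluorescent compounds, cut at about 42% in these data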
Target sequence (P07550 whole entry, looked up): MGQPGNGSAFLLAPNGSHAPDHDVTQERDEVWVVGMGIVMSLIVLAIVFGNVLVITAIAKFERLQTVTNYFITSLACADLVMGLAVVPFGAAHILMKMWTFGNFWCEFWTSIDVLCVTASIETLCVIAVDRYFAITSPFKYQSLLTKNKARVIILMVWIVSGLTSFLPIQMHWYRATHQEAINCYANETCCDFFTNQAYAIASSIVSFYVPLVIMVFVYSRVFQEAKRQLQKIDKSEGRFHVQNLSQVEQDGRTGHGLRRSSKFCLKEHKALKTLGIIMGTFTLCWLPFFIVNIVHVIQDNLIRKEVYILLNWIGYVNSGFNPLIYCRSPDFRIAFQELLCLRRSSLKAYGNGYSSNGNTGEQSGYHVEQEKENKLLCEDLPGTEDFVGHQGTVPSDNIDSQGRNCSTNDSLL
Bfl-1 A1 inh – caspase 3/7 activation in MEF A1-2A-BIM cells, primary screen, A1 inhibitor project, cell-based, luminescence, HTS | AID 2462, 2010 | Caspase-Glo 3/7 luminescence, 3 h; percent of clofoctol response, vehicle zero | hit rate 0.066% among 330,000 | caspase activation, % (test concentration not listed);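 active = over half of replicate activation scores above 10%, or exactly half above 10 with the replicate mean above 10; inconclusive = replicate mean below 10 yet half the replicates above 10; inactive = over half of replicates below 10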
dFosB act – activators of delta FosB homodimer, primary screen, biochemical, fluorescence polarization, TAMRA-CDK5 oligo, single point. Protein FosB (Mus musculus), P13346. purified delta FosB; percent of positive-control signal above neutral wells. activation, % at 25 µM. hit rate 0.99% among 340,000. AID 493131, 2011;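 active = mean activation above about 17%, with every replicate also reaching it, limit read from the data, passing the limit was not always enough; inconclusive = only one of the two conditions met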
Hits are given with their value; . = inactive; ? = inconclusive; / = not tested or not shown.

SMILES	Dyrk1A ADPGlo	B2AR ag	Bfl-1 A1 inh	dFosB act
COc1ccc(C(C[N+](=O)[O-])C2(c3ccc(OC)c(OC)c3)C(=O)c3ccccc3C2=O)cc1 (stereo not drawn)	.	51	.	.
Cc1c(NC(=O)c2cc3c(s2)-c2ccccc2OC3)cccc1[N+](=O)[O-]	.	.	.	.
O=[N+]([O-])/C=C/c1cn(Cc2ccccc2)c2ccccc12	.	83	.	.
N#CC(C#N)=C1C=CC=CN1/C(=C\c1ccccc1)C(=O)c1cccs1	.	88	.	.
COc1ccc(CNC[C@@H](CCCCN(C)Cc2ccc(OC)cc2)N2C[C@H](c3ccccc3)N(CCc3ccc(Cl)c(Cl)c3)C(=O)C2=O)cc1	.	102	.	46
NC(=O)CSc1ccc(-c2ccc(F)cc2)nn1	.	.	.	.
Cc1ccccc1N1CCN(C2=NC(=O)/C(=C/c3cn[nH]c3-c3ccccc3)S2)CC1	.	48	.	.
Cc1ccc2sc(N(CCCN(C)C)C(=O)c3ccc(S(=O)(=O)N(C)C)cc3)nc2c1C	.	.	.	.
O=C(N/N=C/c1cc(Cl)ccc1O)c1ccc(Br)cc1	.	.	.	.
Cc1cc(=O)[nH]c(NN=Cc2c(Cl)cccc2Cl)n1	.	.	/	.
Cc1ccc(SC2=C(C(=O)O)CCCC2)cc1	.	.	.	.
Cc1ccc(N=Nc2ccc(O)c(/C=N\NC(=O)c3ccc(N)cc3)c2)cc1C	.	.	.	47
CSc1cccc(NC(=O)CC2Oc3ccccc3NC2=O)c1 (stereo not drawn)	.	.	.	37
CN(C)CCCNc1c2ccccc2nc2ccccc12	.	.	.	72
CCc1ccc(NC(=O)NCC2CCN(Cc3cccc(Cl)c3)CC2)cc1	.	.	.	.
O=C(N/N=C\c1c(O)ccc2ccccc12)c1ccc(O)cc1	.	.	.	?
CS(=O)(=O)c1cc([N+](=O)[O-])c(Sc2nc3ccccc3[nH]2)c([N+](=O)[O-])c1	.	63	.	.
O=c1c2cc(Br)ccc2[nH]c(=S)n1Cc1cccnc1	.	.	/	43
C=CCC(CC(O)COCCC)C(=O)NNC(=S)Nc1ccccc1 (stereo not drawn)	.	.	.	.
COc1ccc(N(CC(=O)NCC2CCCO2)S(=O)(=O)c2ccccc2)cc1OC (stereo not drawn)	.	.	.	.
CCOC(=O)c1c(NC(=O)COc2ccccc2C#N)sc2c1CC(C)(C)NC2(C)C	.	.	.	.
O=C(N/N=C/c1c(O)ccc2ccccc12)c1ccc(Br)o1	.	.	.	30
COc1cccc(NC(=O)Nc2nnc(CC(=O)Nc3ccccc3)s2)c1	.	.	.	?
CC(NC(=O)C12CC3CC(CC(O)(C3)C1)C2)c1ccc(Cl)cc1Cl (stereo not drawn)	.	.	.	.
O=C(C[C@H]1C/C=C\CC[C@@H](Cc2ccc(F)cc2)C(=O)O[C@H](c2ccccc2)CNC1=O)N[C@H](CO)Cc1ccccc1	.	.	.	.
C=CCNc1nc(NCC)nc(N2CCOCC2)n1	.	.	.	.
CN(Cc1c(C(=O)N/N=C/c2ccc(O)cc2)nnn1-c1nonc1N)C1CCCCC1	.	.	.	29
COC(=O)c1ccc(Cn2c(O)c(N=NC(N)=S)c3ccccc32)o1	.	.	.	.
CCOc1ccc(-c2ccc(SC)nn2)cc1	56	.	.	.
COc1cc2nc(N3CCN(c4cc(C)ccc4C)CC3)nc(N)c2cc1OC	.	.	.	79
